Assay [1] relates to MCC-13. Kind of assay: qHTS assay to identify novel small-molecules to repurpose for Merkel cell carcinoma treatment (AID 1296009). Further: nearly all actives have a fitted effect of over 60% in size. The following applies: MCC and control cell lines, CellTiter-Glo viability, 72 h; series mostly up to 46 µM. In a few lines: (§1)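 Dose-response viability screen; 72 hr exposure at 37 degree celsius; CellTiter-Glo added, 10 min room temperature, luminescence read; RLUs scaled between no-cell and DMSO wells.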
On the technique in general: qHTS replaces the single test concentration by a dilution series.

Assay [2] concerns MCC-26. The assay is described as above. The note with it: MCC and control cell lines, CellTiter-Glo viability, 72 h; series mostly up to 46 µM. In a few lines: as §1
Background: ATP-based viability assays read luminescence as a measure of living cells.

Assay [3] has as its system MKL-1. Described as above. The following applies: MCC and control cell lines, CellTiter-Glo viability, 72 h; series mostly up to 46 µM. In a few lines: as §1
In assay [4] the test system is MKL-2. Described as above. The following applies: MCC and control cell lines, CellTiter-Glo viability, 72 h; series mostly up to 46 µM. In a few lines: as §1
Assay [5] concerns UISO. The assay is described as above. The note with it: MCC and control cell lines, CellTiter-Glo viability, 72 h; series mostly up to 46 µM. In a few lines:
as §1

For assay [6], the system named is WaGa. Described as above. The following applies: MCC and control cell lines, CellTiter-Glo viability, 72 h; series mostly up to 46 µM. In a few lines:
as §1

Assay [7] relates to C33A. Kind of assay: Primary qHTS to identify gynecologic anti-cancer compounds using libraries of approved drugs and bioactive compounds (AID 1345084). Further: nearly all actives have a fitted effect of over 55% in size. The following applies: Gynecologic cancer cell panel viability, ATPlite luminescence, 48 h; series mostly up to 57.5 µM. In a few lines: (§2)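 Five-concentration response, 48 h; readout is ATP-driven luciferase luminescence.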
The test system of assay [8] is Es-2. The assay is described as above. The note with it: Gynecologic cancer cell panel viability, ATPlite luminescence, 48 h; series mostly up to 57.5 µM. In a few lines:
as §2

Assay [9] has as its system HeLa. Described as above. The note with it: Gynecologic cancer cell panel viability, ATPlite luminescence, 48 h; series mostly up to 57.5 µM. In a few lines:
as §2

In assay [10] the test system is Hek293T. The description is as above. The following applies: Gynecologic cancer cell panel viability, ATPlite luminescence, 48 h, control line for the selectivity index; series mostly up to 57.5 µM. In a few lines:
as §2

Assay [11] concerns JEG-3. Described as above. The following applies: Gynecologic cancer cell panel viability, ATPlite luminescence, 48 h; series mostly up to 57.5 µM. In a few lines:
as §2

Assay [12] deals with OV90. The assay is described as above. The following applies: Gynecologic cancer cell panel viability, ATPlite luminescence, 48 h; series mostly up to 57.5 µM. In a few lines: as §2
The subject of assay [13] is PA-1. Described as above. The following applies: Gynecologic cancer cell panel viability, ATPlite luminescence, 48 h; series mostly up to 57.5 µM. In a few lines:
as §2

For assay [14], the system named is SKOV3. The assay is described as above. The following applies: Gynecologic cancer cell panel viability, ATPlite luminescence, 48 h; series mostly up to 57.5 µM. In a few lines:
as §2

Assay [15] has as its system Tov-21-G. Described as above. The note with it: Gynecologic cancer cell panel viability, ATPlite luminescence, 48 h; series mostly up to 57.5 µM. In a few lines: as §2
The test system of assay [16] is Tov112D. Described as above. The note with it: Gynecologic cancer cell panel viability, ATPlite luminescence, 48 h; series mostly up to 57.5 µM. In a few lines: as §2
The test system of assay [17] is NIH3T3. Kind of assay: qHTS assay to identify novel small-molecules to repurpose for Merkel cell carcinoma treatment (AID 1296009). Further: nearly all actives have a fitted effect of over 60% in size. The following applies: MCC and control cell lines, CellTiter-Glo viability, 72 h; series mostly up to 44.8 µM. In a few lines:
as §1

For assay [18], the system named is CASKI. Kind of assay: Primary qHTS to identify gynecologic anti-cancer compounds using libraries of approved drugs and bioactive compounds (AID 1345084). Further: nearly all actives have a fitted effect of over 55% in size. The note with it: Gynecologic cancer cell panel viability, ATPlite luminescence, 48 h; series mostly up to 57.5 µM. In a few lines: as §2
Assay [19] relates to CAOV3. The description is as above. The following applies: Gynecologic cancer cell panel viability, ATPlite luminescence, 48 h; series mostly up to 57.5 µM. In a few lines:
as §2

Results filed as inconclusive are left out. Values without a mark were called inactive. Calls of active or inactive are those of the source. The call rests on the fitted dose curve; in most records, active means well fitted curve in the direction sought with a large enough effect; inconclusive means small, poorly fitted or top-dose-only effect, or another doubt; inactive means no such curve, though single readings can be large; an effect the other way counts as inactive or inconclusive.
Potency means the concentration at half of the fitted maximal effect.

Turning to `CC(C)(O)CC(=O)NCCn1ccc2ncnc(Nc3ccc(Oc4cccc(C(F)(F)F)c4)c(Cl)c3)c21`, the Potency entry in assay [1], in assay [2], in assay [3], in [4], in assay [5] and in assay [6] was “inactive” throughout. Also, the Potency entry in [7], in assay [8], in assay [9], in [10], in assay [11] and in [12] was “inactive” throughout. Moreover, the Potency result in assay [13], in assay [15] and in assay [16] was “inactive” each time. The Potency in [14] is 22.4 µM (active).

As for `CC(C)=CCCC(C)=CCCC(C)=CCCC(C)=CCCC(C)=CCCC(C)=CCCC(C)=CCCC(C)=CCCC(C)=CCO`, the Potency result in assay [1], in assay [2], in assay [3], in assay [4], in assay [5] and in assay [6] was “inactive” in each case.

For `CCC(=O)NCC[C@@H]1CCc2ccc3c(c21)CCO3`, the Potency entry in [1], in assay [2], in assay [3], in assay [17], in assay [5] and in assay [6] was “inactive” throughout.

Consider `CNC(=O)c1ccc2c(C(=Nc3cccc(CN(C)C)c3)c3ccccc3)c(O)[nH]c2c1`, for which the Potency result in [1], in assay [2], in assay [3], in assay [5], in [6] and in assay [7] was “inactive” in each case. For the same compound, the Potency entry in assay [18], in assay [8], in assay [9], in [10], in assay [11] and in assay [12] was “inactive” each time. The Potency result in assay [13], in assay [14], in assay [15] and in assay [16] was “inactive” in each case.

For the compound `Nc1[nH]nc2nnc(-c3c(-c4ccccc4)nn4ccccc34)cc12`, the Potency entry in [1], in assay [2], in assay [3], in [17], in assay [5] and in assay [7] was “inactive” each time. Also, the Potency entry in assay [18], in assay [8], in assay [9], in assay [10], in assay [12] and in assay [13] was “inactive” throughout. Also, the Potency result in assay [14], in assay [15] and in assay [16] was “inactive” throughout. In addition, in assay [6], the Potency is 1.05 µM (active).

`CC1C(=O)OC2C(O)C34C5CC(C(C)(C)C)C36C(OC(=O)C6O)OC4(C(=O)O5)C12O` (stereo unspecified): the Potency result in assay [1], in assay [2], in assay [3] and in assay [5] was “inactive” in each case.

As to `OC(c1cc(C(F)(F)F)nc2c(C(F)(F)F)cccc12)C1CCCCN1` (stereo unspecified), the Potency entry in assay [1], in assay [2], in assay [3], in assay [5] and in assay [6] was “inactive” throughout.

For the compound `CNc1nc(-c2ccc3c(N)n[nH]c3c2)cc(N2C[C@@H](C(=O)NC3CCCCC3)CC[C@@H]2C)n1`, the Potency result in assay [1], in assay [2], in assay [3], in assay [5] and in assay [6] was “inactive” each time.

With `CO[C@H]1/C=C\O[C@@]2(C)Oc3c(C)c(O)c4c(O)c(c5c(nc6cc(C)ccn65)c4c3C2=O)NC(=O)C(C)=CC=C[C@H](C)[C@H](O)[C@@H](C)[C@@H](O)[C@@H](C)[C@H](OC(C)=O)[C@H]1C`, the Potency entry in assay [1], in assay [2], in [4] and in assay [5] was “inactive” in each case.

Turning to `O=C(CC12CC3CC(CC(C3)C1)C2)Nc1cccc2nc(NCCNCCO)ccc12`, the Potency result in assay [1], in assay [2], in [3], in assay [17], in assay [5] and in assay [6] was “inactive” throughout. Moreover, the Potency entry in assay [7], in assay [18], in assay [8], in [9], in assay [10] and in assay [11] was “inactive” throughout. In addition, the Potency result in [12], in [13], in [14], in [15] and in [16] was “inactive” in each case.

Turning to `CN1C(=O)C[C@H](C(=O)N[C@@H](Cc2cnc[nH]2)C(=O)N2CCC[C@@H]2C(N)=O)NC1=O`, the Potency result in assay [1], in assay [2] and in [17] was “inactive” in each case. Moreover, the Potency in assay [4] was 6.62 µM (active); in assay [6], 20.9 µM (active).

Turning to `CCNC(=O)CCCC=CC[C@@H]1[C@H](C=CC(O)CCc2ccccc2)[C@@H](O)C[C@@H]1O` (stereo partly specified), the Potency result in assay [1], in assay [2], in assay [3], in [5] and in assay [6] was “inactive” in each case.

For `CN(C(Cc1ccc(OS(=O)(=O)c2cccc3cnccc23)cc1)C(=O)N1CCN(c2ccccc2)CC1)S(=O)(=O)c1cccc2cnccc12` (stereo unspecified), the Potency result in assay [1], in assay [2] and in assay [3] was “inactive” throughout. In assay [5], the Potency was 7.43 µM (active).

`COc1ccc(-c2cc3nccn3c(Nc3ncccc3C(N)=O)n2)cc1OC`: the Potency result in assay [1], in assay [2], in assay [3], in [4], in assay [6] and in [7] was “inactive” each time. Further, the Potency result in assay [19], in [18], in assay [8], in [10], in assay [12] and in [16] was “inactive” in each case. Also, in assay [13], the Potency was 3.55 µM (active).

As for `CC(=O)O[C@]1(C(C)=O)CC[C@H]2[C@@H]3C=C(Cl)C4=CC(=O)[C@@H]5C[C@H]5[C@]4(C)[C@@H]3CC[C@@]21C`, the Potency result in [1], in [2], in assay [3], in assay [17] and in [6] was “inactive” throughout.

With `CCn1c(-c2nonc2N)nc2cncc(CNC3CCNCC3)c21`, the Potency entry in [1], in assay [2], in assay [3], in assay [5], in assay [19] and in assay [18] was “inactive” each time. In addition, the Potency entry in assay [8], in assay [9], in [11], in assay [13] and in [16] was “inactive” in each case.

Consider `O=C1Nc2ccc(I)cc2C1=Cc1cc(Br)c(O)c(Br)c1`, for which the Potency entry in assay [1], in assay [2], in [3], in assay [4] and in assay [6] was “inactive” in each case.

As for `CN(C)CCOc1ccc(-c2nc(-c3ccc4c(c3)CCC4=NO)c(-c3ccncc3)[nH]2)cc1`, the Potency entry in assay [1], in [2] and in assay [5] was “inactive” each time. Moreover, in [4], the Potency was 14.8 µM (active).

Regarding `c1cc(OCCN2CCCCC2)cc(-c2n[nH]c3ccc(-c4ncn[nH]4)cc23)c1`, the Potency entry in assay [1], in assay [2], in assay [3], in assay [7], in assay [18] and in assay [8] was “inactive” each time. Moreover, the Potency result in [9], in assay [10], in assay [11], in assay [12], in assay [13] and in [15] was “inactive” throughout. In addition, in [16], the Potency result is “inactive”. Besides, in [6], the Potency is 18.7 µM (active).

On to `CCN1CCC(n2cc(CNc3cc(Cl)c4ncc(C#N)c(Nc5ccc(F)c(Cl)c5)c4c3)nn2)CC1`, for which the Potency entry in assay [1], in assay [2], in assay [3], in [17], in assay [6] and in assay [7] was “inactive” throughout. For the same compound, the Potency entry in assay [18], in [8], in assay [9], in assay [10], in [11] and in assay [12] was “inactive” in each case. Further, the Potency entry in assay [13], in assay [15] and in assay [16] was “inactive” throughout.
